# Source: PubChem BioAssay
# Only some compounds are listed: those with a hit (about 2.8% of all), similar ones and a draw of the others.
# GLP1R inv ag: inverse agonists of human GLP-1 receptor. P43220. HEK293 GLP-1R CRE-luciferase, luminescence, 24 h; GLP-1R form is constitutively active. Potency, µM (series often up to 38.3 µM), hits mostly inhibitors. hit rate 1.6% among 410,000. AID 624417; further: nearly all actives have a fitted effect of over 55% in size
# Target sequence (P43220 whole entry, looked up): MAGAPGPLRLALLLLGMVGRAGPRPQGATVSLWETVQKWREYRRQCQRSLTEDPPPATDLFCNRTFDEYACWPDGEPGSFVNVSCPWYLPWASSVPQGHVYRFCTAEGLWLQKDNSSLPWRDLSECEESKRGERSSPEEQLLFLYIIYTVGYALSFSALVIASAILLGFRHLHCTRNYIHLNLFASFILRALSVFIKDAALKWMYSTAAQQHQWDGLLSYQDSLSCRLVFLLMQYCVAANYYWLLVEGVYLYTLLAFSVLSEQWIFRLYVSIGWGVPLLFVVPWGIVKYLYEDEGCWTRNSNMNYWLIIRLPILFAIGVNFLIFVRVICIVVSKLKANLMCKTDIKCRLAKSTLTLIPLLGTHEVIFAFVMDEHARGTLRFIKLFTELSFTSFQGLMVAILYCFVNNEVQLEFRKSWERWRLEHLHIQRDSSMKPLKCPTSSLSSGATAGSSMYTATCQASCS
#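 Inverse agonism was detected as reduced cAMP-driven luciferase luminescence after 24 h compound treatment. The cells were HEK293 clones expressing constitutively active human GLP-1R with the reporter. Reporter-only and GPR119 cell lines served as counterscreen controls.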
# Mito fusion yeast: blocks mitochondrial division or promotes mitochondrial fusion | S. cerevisiae fusion-defective mutant growth rescue, CellTiterGlo 48 h | Potency, µM (highest dose often 46.1 µM), most hits filed as activators | hit rate 0.23% among 320,000 | AID 485298; further: nearly all actives have a fitted effect of over 45% in size
#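 Temperature-sensitive fusion-defective S. cerevisiae (e.g. fzo1-1, mgm1-5) were grown with compound in YPEG medium (3% ethanol, 3% glycerol) for 48 hours at 37C. Growth rescue was measured as viability by CellTiterGlo luminescence after 10 minutes at ambient.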
# GLP-1R agonist: GLP-1 receptor (human) agonism; P43220; HEK293 GLP-1R CRE-luciferase, luminescence, 4-6 h; cells express a hypersensitive GLP-1R form; Potency, µM (top dose mostly 45.6 µM), actives largely listed as activators; hit rate 0.007% among 380,000
# BRCA1 expr act: activators of BRCA1 expression; MCF7-BRCA1-FFLuc reporter, luminescence, 48 h; response scale: scaled: vehicle 0%, 10 µM genistein 100%; Potency, µM (titrated, usually from 46.1 µM), hits mostly activators; hit rate 1.1% among 380,000; AID 624202; further: nearly all actives have a fitted effect of over 80% in size
#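 48 h compound treatment of MCF7-BRCA1-FFLuc cells (phenol-red free MEM, 37 °C), then 15 min with luciferase substrate and luminescence imaging.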
# GLP1R cytotox: cytotoxicity in counter-screen for GLP-1R inverse agonists; AID 624418; Potency, µM (highest dose often 38.3 µM), most hits filed as inhibitors; hit rate 0.13% among 410,000; HEK293 cAMP-luciferase reporter cells, luminescence, 24 h;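 further: loss of luciferase light is scored as toxicity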
#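 Cells in DMEM/10% Nu serum/1% pen-strep, 1536-well format. Pre-incubated 12 h, dosed with 23 nL compound, incubated a further 24 h. Luciferase detection, 12 min at room temp, luminescence.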
# Hits are given with their value; 0 = inactive; ? = inconclusive; - = not tested or not shown. The call rests on the fitted dose curve; in most records, active means well fitted curve in the direction sought with a large enough effect; inconclusive means small, poorly fitted or top-dose-only effect, or another doubt; inactive means no such curve, though single readings can be large; an effect the other way counts as inactive or inconclusive.
SMILES,GLP1R inv ag,Mito fusion yeast,GLP-1R agonist,BRCA1 expr act,GLP1R cytotox
C/C(=N\NC(=O)c1nnn(-c2nonc2N)c1C(C)C)c1cc(C)sc1C,0,31.6µM,0,0,0
COc1ccccc1C(c1nnnn1CCc1ccccc1)N1CCCCCC1 (configuration not stated),11µM,0,0,0,0
CCOc1ccc(C2=[N+]([O-])C(C)(C)N(O)C2(C)C)cc1,0,0,0,0,0
CC1CCCCC1NC(=O)CN1C(=O)NC(C)(c2ccc(OC(F)F)cc2)C1=O (configuration not stated),0,0,0,0,0
CCOC(=O)C1CCN(S(=O)(=O)c2cc(C(=O)N3CCCCC3)ccc2OC)CC1,0,0,0,0,0
CCN(CC)C(=O)C1CCCc2c1[nH]c1ccc(Cl)cc21 (configuration not stated),4.5µM,0,0,0,0
CC(=O)c1sc2nc(-c3ccc(C)cc3)c3c(c2c1N)CCCC3,0,15.8µM,0,0,0
CC(C)COC(=O)NC1c2ccccc2Oc2ccccc21,0,0,0,0,0
CCOc1ccccc1NC(=O)COn1nnc2ccc(Cl)cc21,0,11.2µM,0,0,0
CCOC(=O)COc1ccc(Br)cc1/C=C\c1[nH]c(=O)[nH]c(=O)c1[N+](=O)[O-],?,0,0,?,0
Nc1cc(OCc2ccccc2)ccc1OCc1ccccc1,?,-,0,11µM,0
CN(C1=C(N2CCOCC2)C(=O)c2ccccc2C1=O)c1ccccc1,10µM,0,0,0,?
COc1ccccc1NC(=O)COc1ccccc1C(=O)c1cnn(-c2ccccc2)c1,0,0,0,12.6µM,0
CC(=O)N(C)c1ccc(NC(=O)Nc2ccc(Cl)cc2)cc1,?,-,0,11µM,0
O=C(Nc1ccc(F)cc1)C1CCCN(c2ncnc3c2nc2n3CCCCC2)C1 (configuration not stated),?,-,-,-,0
CN(C(=O)COC(=O)COc1ccccc1F)C1CCS(=O)(=O)C1 (configuration not stated),0,0,0,0,0
CC1CCCC(C)N1CCCNC(=O)c1ccc2c(c1)NC(=O)c1ccccc1S2 (configuration not stated),?,0,0,0,0
Cc1ccc(C(C)C)c(OCC(=O)Nc2ccc3c(c2)nc(CN2CCCC2)n3C)c1,10µM,0,0,0,?
CCCN(Cc1ccccc1)C(=S)Nc1ccc(SC(F)F)cc1,10µM,0,0,0,?
CC1CCN(c2nc(-c3ccncc3)nc3ccccc23)CC1,6.3µM,0,0,0,0
CCCOc1ccc(C(=O)Nc2cc(-c3nc4ccccc4[nH]3)ccc2C)cc1,7.1µM,-,-,-,0
COc1ccc(/C=C/C(=O)Nc2ccccc2C(F)(F)F)cc1,0,0,0,3.16µM,0
CCCn1c(C(C)Nc2nc(-c3ccc(C)cc3)cs2)nc2cc(Cl)c(Cl)cc21 (configuration not stated),?,0,0,0,0
CCCn1nnnc1-c1cc(Cl)cc(Cl)c1,0,0,0,0,0
CCN(c1ccc(NC(=O)COC(=O)/C=C/c2ccco2)cc1)C(C)C,?,-,0,0,?
SMILES,GLP1R inv ag,Mito fusion yeast,GLP-1R agonist,BRCA1 expr act,GLP1R cytotox
COc1cc(OC)cc(N2C(=O)CC(N3CCC(C(=O)N4CCCCC4)CC3)C2=O)c1 (configuration not stated),0,0,0,0,0
COCCNC(=S)N/N=C(\C)c1cc2ccccc2o1,?,0,0,0,7.9µM
CCOC(=O)C1=CCN(S(=O)(=O)c2ccc(Cl)cc2)C1c1ccc(C)cc1 (configuration not stated),?,-,0,0,0
CC1CC2(C)C(=CC1=O)CCC1C2C(O)CC2(C)C1CCC2(O)C(=O)CO (configuration not stated),0,-,0,0,0
COc1cccc(C(=O)N2CCn3c2nc2ccccc23)c1,0,0,0,0,0
O=C(NCc1csc(-c2ccccc2)n1)c1ccco1,0,0,0,10µM,0
Fc1ccc(CN2CCc3nc(N4CCN(c5ccccc5F)CC4)ncc3C2)c(F)c1,0,-,-,-,0
CN(C(=O)CN1CCC(NC(=O)c2ccccc2Br)CC1)C1CCCCC1,0,0,0,0,0
COc1ccc2c(c1)CCC/C2=N/OC(=O)c1ccccc1OC,0,0,0,0,0
CCOC(=O)c1c(Nc2ccc(C)cc2)nnc(-c2ccccc2)c1-c1ccccc1,11µM,-,0,0,0
O=C(Nc1ccc2c(c1)OCO2)N1CCN(c2ccccc2Cl)CC1,0,0,0,10µM,?
C=C(C)C1Cc2cc3ccc(=O)oc3cc2O1 (configuration not stated),0,0,0,10µM,0
O=C(CSc1nnc(-c2ccc(O)cc2)o1)c1ccc(Br)cc1,8.9µM,-,-,-,0
COc1ccccc1C(c1nnnn1CCc1ccccc1)N1CCN(c2ccccc2)CC1 (configuration not stated),0,0,0,?,0
Nc1c(Cl)ncnc1N/N=C/c1ccccn1,?,?,0,0,0
Cc1noc(C)c1CSc1ccccc1C(=O)O,0,0,0,0,0
S=C(Nc1cccc(Cl)c1)NC1CCCCC1,8.91µM,0,0,0,?
O=c1ccc2c(OCCCCc3ccccc3)c3ccoc3cc2o1,-,5.2µM,-,-,-
CCCCOC(=O)c1ccc(NC(=O)Cc2coc3ccc(C(C)C)cc23)cc1,7.9µM,-,-,-,?
Cc1cccc(/C=C/c2onc(C)c2[N+](=O)[O-])n1,2.8µM,-,0,0,?
COCCNc1oc(-c2ccc(Cl)cc2)nc1C#N,0,0,0,5.6µM,0
O=C(N/N=C/c1ccc(-c2ccccc2)o1)c1ccccc1O,10µM,0,0,0,?
CCOc1ccc(C(=O)Nc2cc(-c3nc4ccccc4[nH]3)ccc2C)cc1[N+](=O)[O-],?,0,0,0,0
COc1cc(OC)cc(C(=O)NC2=NCCS2)c1,0,0,0,0,0
CCn1c(=O)c2cc(C(=O)N3CCOCC3)sc2c2ccccc21,0,0,0,0,0
SMILES,GLP1R inv ag,Mito fusion yeast,GLP-1R agonist,BRCA1 expr act,GLP1R cytotox
O=C(NCc1ccco1)C(=O)NCC(c1ccco1)N1CCOCC1 (configuration not stated),0,0,0,0,0
CCN1CCN(c2ncc3c(n2)CCN(Cc2ccc(OC(C)C)cc2)C3)CC1,10µM,-,-,-,0
Nc1ccc(OCc2ccccc2)cc1,0,0,?,?,0
Cc1ccc(C)c(SCC(=O)NC(=O)NC2CCCC2)c1,11µM,0,0,0,0
COc1cccc(C(=O)Nc2ccccc2N2CCCC2)c1,0,0,0,0,0
CN(C)CCNC(=O)c1cc2sc3ccccc3c2s1,3.2µM,0,0,0,?
N#Cc1ccccc1-c1ccccc1C(=O)N1CCCCC1,0,0,0,0,0
CC(=O)Nc1ccc2c(c1)nc(CCN1CCC(C)CC1)n2C,0,0,0,0,0
CC(Oc1ccccc1)C(=O)Nc1nnc(S(=O)(=O)N(C)c2ccccc2)s1 (configuration not stated),0,13µM,0,0,0
